In the supplement of paper PMC10849652:
Of roughly 7,900 targets only a part is listed; those with a hit were picked by preference. About 0.6% of all pairs of compound and target were hits. Values without a mark were called inactive.

compound: CS(=O)(=O)CCNCc1ccc(-c2ccc3ncnc(Nc4ccc(OCc5cccc(F)c5)c(Cl)c4)c3c2)o1 [lapatinib]; assay: log2 fold change, soluble protein after heating vs DMSO (PISA); higher = thermal stabilisation; K562 cells, 10 uM, 30 min; active = over 0.2 and 3.5 SD of the protein, either way, in both replicates (recomputed)
How it was run: (§1)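 K562 cells at 2×10^6 cells/mL were treated for 30 min with 10 μM compound, and aliquots were heated for 3 min over 48°C-58°C before pooling. Extraction used PBS with 0.5% NP-40 at 4°C, and soluble protein was the supernatant after 21,000xg for 90 min, measured by TMTpro 16plex LC-MS/MS with channel sums equalised. Thermal stability values, relative to control samples and from duplicates, are log2 fold changes.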

Sequence of UniProt Q96G46 (Q96G46 whole entry, looked up): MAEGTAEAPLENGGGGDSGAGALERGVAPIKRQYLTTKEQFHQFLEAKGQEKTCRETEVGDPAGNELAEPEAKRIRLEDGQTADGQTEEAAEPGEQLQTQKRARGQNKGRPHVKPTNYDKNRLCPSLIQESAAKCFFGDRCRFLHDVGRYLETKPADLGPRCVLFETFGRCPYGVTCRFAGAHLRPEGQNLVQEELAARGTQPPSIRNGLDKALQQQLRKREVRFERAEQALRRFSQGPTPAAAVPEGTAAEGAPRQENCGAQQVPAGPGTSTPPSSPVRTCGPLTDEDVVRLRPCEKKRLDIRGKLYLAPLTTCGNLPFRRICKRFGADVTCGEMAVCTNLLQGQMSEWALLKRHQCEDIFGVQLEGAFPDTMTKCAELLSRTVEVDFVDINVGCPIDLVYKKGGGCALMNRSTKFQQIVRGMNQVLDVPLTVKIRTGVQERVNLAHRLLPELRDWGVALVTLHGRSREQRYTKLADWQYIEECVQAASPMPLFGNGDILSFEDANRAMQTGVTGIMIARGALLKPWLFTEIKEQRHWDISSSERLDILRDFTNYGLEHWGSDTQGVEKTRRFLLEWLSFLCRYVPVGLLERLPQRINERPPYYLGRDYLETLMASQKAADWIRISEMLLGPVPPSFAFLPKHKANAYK
Sequence of UniProt Q6V1X1 (Q6V1X1 whole entry, looked up): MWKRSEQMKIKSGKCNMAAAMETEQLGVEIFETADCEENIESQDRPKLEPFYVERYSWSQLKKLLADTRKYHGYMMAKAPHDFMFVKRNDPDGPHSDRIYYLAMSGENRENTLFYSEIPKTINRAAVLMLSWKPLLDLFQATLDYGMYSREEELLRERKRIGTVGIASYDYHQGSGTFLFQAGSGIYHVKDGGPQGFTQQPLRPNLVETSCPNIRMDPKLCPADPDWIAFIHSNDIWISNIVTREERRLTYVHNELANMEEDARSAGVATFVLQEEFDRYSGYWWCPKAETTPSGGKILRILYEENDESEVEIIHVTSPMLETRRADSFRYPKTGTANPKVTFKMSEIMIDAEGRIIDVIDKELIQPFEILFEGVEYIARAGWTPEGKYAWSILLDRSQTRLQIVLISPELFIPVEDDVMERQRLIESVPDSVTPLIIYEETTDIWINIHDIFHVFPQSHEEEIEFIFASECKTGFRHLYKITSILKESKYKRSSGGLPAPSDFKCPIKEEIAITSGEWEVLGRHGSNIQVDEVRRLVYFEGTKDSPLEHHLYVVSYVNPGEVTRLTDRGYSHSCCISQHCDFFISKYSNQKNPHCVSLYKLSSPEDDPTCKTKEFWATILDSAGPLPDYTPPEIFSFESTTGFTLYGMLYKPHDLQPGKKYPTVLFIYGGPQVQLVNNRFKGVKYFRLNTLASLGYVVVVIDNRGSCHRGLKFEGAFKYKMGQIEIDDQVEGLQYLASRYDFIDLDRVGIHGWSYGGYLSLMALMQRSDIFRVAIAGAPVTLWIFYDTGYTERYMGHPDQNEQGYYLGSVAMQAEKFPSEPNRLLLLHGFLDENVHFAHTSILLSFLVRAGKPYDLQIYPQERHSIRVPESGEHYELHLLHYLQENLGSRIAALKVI
Sequence of UniProt Q16254 (Q16254 whole entry, looked up): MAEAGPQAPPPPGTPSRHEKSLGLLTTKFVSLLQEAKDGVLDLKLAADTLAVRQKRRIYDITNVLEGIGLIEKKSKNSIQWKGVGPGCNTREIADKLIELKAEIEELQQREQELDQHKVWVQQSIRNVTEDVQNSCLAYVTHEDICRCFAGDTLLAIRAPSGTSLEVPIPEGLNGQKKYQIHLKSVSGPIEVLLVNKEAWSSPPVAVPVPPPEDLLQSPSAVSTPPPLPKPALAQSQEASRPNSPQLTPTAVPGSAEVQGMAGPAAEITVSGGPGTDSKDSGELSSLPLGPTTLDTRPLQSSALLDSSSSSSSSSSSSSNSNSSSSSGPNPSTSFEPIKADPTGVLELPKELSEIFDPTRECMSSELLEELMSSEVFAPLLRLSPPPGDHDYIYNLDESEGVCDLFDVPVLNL
Sequence of UniProt Q8N128 (Q8N128 whole entry, looked up): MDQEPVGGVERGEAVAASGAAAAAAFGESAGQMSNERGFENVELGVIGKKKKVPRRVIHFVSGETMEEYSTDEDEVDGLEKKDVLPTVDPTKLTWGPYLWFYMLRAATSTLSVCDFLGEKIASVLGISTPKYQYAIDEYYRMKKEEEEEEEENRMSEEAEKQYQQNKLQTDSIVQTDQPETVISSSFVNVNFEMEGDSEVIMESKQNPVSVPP
Sequence of UniProt Q01780 (Q01780 whole entry, looked up): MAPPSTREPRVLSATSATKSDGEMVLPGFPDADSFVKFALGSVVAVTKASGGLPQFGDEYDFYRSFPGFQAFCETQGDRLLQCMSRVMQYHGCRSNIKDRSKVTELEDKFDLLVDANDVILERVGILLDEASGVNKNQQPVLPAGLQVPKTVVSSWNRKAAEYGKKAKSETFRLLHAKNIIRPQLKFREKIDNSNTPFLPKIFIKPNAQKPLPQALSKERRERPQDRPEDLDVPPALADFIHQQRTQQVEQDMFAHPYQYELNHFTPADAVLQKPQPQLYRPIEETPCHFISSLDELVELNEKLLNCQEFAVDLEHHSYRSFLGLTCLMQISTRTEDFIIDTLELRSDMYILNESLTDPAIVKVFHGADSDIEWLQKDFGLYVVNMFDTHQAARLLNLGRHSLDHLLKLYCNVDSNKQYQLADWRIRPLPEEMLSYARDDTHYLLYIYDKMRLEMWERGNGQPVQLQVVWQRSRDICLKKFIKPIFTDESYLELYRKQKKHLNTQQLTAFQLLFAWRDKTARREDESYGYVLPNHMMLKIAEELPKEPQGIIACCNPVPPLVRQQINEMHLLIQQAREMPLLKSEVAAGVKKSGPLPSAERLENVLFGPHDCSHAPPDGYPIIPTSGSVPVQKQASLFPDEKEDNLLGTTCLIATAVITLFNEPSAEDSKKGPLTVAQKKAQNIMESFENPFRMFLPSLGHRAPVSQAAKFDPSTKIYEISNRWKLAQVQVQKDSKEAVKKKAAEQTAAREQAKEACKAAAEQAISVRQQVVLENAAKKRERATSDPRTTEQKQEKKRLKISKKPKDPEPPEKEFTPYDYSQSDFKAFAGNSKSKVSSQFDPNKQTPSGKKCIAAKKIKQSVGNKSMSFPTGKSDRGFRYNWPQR
Sequence of UniProt Q9H777 (Q9H777 whole entry, looked up): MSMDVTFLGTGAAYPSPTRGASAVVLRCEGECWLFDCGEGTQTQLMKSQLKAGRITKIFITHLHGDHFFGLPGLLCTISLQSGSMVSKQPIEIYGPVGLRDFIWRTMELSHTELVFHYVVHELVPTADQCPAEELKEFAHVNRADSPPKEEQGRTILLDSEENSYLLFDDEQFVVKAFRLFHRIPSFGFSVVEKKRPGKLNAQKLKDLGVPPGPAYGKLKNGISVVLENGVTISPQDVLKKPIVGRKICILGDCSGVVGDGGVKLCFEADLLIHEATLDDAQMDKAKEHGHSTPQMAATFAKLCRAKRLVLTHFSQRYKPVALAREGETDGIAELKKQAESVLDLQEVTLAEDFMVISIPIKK
Sequence of UniProt Q9NSI2 (Q9NSI2 whole entry, looked up): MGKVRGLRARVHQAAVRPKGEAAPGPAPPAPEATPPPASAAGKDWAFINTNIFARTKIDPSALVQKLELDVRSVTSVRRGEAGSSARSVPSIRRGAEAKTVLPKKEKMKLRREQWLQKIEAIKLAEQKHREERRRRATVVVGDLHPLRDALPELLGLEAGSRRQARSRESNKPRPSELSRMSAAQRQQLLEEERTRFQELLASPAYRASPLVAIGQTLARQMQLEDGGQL
Sequence of UniProt Q2TBE0 (Q2TBE0 whole entry, looked up): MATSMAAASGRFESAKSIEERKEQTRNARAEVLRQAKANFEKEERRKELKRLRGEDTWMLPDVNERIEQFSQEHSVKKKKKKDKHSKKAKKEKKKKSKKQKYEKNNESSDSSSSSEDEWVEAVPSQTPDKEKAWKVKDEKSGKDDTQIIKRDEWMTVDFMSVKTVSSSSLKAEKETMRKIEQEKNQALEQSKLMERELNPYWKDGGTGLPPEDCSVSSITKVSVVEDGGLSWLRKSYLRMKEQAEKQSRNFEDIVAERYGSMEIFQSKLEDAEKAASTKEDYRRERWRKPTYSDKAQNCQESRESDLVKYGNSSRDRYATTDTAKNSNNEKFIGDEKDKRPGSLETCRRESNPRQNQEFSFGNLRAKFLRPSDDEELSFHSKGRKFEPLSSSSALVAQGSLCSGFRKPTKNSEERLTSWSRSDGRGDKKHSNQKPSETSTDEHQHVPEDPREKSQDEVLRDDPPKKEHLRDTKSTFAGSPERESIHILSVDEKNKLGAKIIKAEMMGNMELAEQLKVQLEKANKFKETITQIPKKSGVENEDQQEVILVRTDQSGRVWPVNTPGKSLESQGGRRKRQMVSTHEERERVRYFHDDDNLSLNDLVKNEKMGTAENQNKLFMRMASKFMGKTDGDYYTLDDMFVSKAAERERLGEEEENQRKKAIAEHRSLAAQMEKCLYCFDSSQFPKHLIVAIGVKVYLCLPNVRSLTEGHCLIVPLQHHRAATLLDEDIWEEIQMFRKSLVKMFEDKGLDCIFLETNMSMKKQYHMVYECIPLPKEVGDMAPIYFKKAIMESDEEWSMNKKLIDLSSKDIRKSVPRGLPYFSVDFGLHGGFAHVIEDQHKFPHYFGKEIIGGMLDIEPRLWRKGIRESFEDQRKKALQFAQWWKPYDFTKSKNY

DYNC1I2 isoform 2 (UniProt Q13409) and EZH2 isoform 2 (UniProt Q15910) are within 0.2 log units of each other in log2 fold change: -0.002 for the first, 0.112 for the second.

EHBP1L1 (UniProt Q8N3D4) and DDX5 (UniProt P17844) are within 0.2 log units of each other in log2 fold change: 0.03 for the first, 0.02 for the second.

FAM177A1 isoform 2 (UniProt Q8N128) and EXOC4 (UniProt Q96A65) are within 0.2 log units of each other in log2 fold change: -0.018 for the first, 0.008 for the second.

E2F4 (UniProt Q16254) and DSN1 (UniProt Q9H410) are within 0.2 log units of each other in log2 fold change: 0.047 for the first, -0.028 for the second.

CWF19L2 (UniProt Q2TBE0) and DDOST (UniProt P39656) are within 0.2 log units of each other in log2 fold change: -0.08 for the first, 0.019 for the second.

DUS3L (UniProt Q96G46) and EFL1 (UniProt Q7Z2Z2) are within 0.2 log units of each other in log2 fold change: -0.037 for the first, -0.034 for the second.

EEF1A1 (UniProt P68104) and FAM207A (UniProt Q9NSI2) are within 0.2 log units of each other in log2 fold change: 0.1 for the first, 0.041 for the second.

DPP8 (UniProt Q6V1X1) and DBT (UniProt P11182) are within 0.2 log units of each other in log2 fold change: -0.077 for the first, 0.004 for the second.

FAM241A (UniProt Q8N8J7) and CYB561A3 isoform 2 (UniProt Q8NBI2) are within 0.2 log units of each other in log2 fold change: -0.038 for the first, -0.019 for the second.

FAM193B (UniProt Q96PV7) and FAM117A (UniProt Q9C073) are within 0.2 log units of each other in log2 fold change: -0.066 for the first, -0.026 for the second.

EHD2 (UniProt Q9NZN4) and DAXX (UniProt Q9UER7) are within 0.2 log units of each other in log2 fold change: -0.06 for the first, -0.05 for the second.

CTNNB1 (UniProt P35222) and EIF4G3 isoform 3 (UniProt O43432) are within 0.2 log units of each other in log2 fold change: 0 for the first, 0.142 for the second.

DCP2 (UniProt Q8IU60) and EIF2AK1 (UniProt Q9BQI3) are within 0.2 log units of each other in log2 fold change: -0.042 for the first, 0.025 for the second.

FAF2 (UniProt Q96CS3) and ELF1 (UniProt P32519) are within 0.2 log units of each other in log2 fold change: 0.029 for the first, -0.12 for the second.

Compared with DNAJC24 (UniProt Q6P3W2), EXOSC10 (UniProt Q01780) is lower in log2 fold change: 0.034 for the first, -0.221 for the second.

FAM118B (UniProt Q9BPY3) and ELAC1 (UniProt Q9H777) are within 0.2 log units of each other in log2 fold change: 0.018 for the first, -0.009 for the second.

EIF4E2 (UniProt O60573) showed a log2 fold change of 0.033.

DNAH5 (UniProt Q8TE73) was tested, and the log2 fold change was -0.484 (active).

compound: CS(=O)(=O)N1CCN(Cc2cc3nc(-c4cccc5[nH]ncc45)nc(N4CCOCC4)c3s2)CC1 [pictilisib]; assay: as above
How it was run: as §1

EHBP1L1 (UniProt Q8N3D4) and DDX5 (UniProt P17844) are within 0.2 log units of each other in log2 fold change: 0.217 for the first, 0.097 for the second.

FAM177A1 isoform 2 (UniProt Q8N128) and EXOC4 (UniProt Q96A65) are within 0.2 log units of each other in log2 fold change: 0 for the first, -0.059 for the second.

E2F4 (UniProt Q16254) and DNAH10 (UniProt Q8IVF4) are within 0.2 log units of each other in log2 fold change: 0.044 for the first, 0.052 for the second.

DNM2 isoform 4 (UniProt P50570) and CWF19L2 (UniProt Q2TBE0) are within 0.2 log units of each other in log2 fold change: -0.123 for the first, -0.309 for the second.

DDOST (UniProt P39656) and CTSS (UniProt P25774) are within 0.2 log units of each other in log2 fold change: -0.04 for the first, -0.043 for the second.

DUS3L (UniProt Q96G46) and EFL1 (UniProt Q7Z2Z2) are within 0.2 log units of each other in log2 fold change: -0.181 for the first, -0.016 for the second.

FAM207A (UniProt Q9NSI2) and DPP8 (UniProt Q6V1X1) are within 0.2 log units of each other in log2 fold change: -0.097 for the first, 0.022 for the second.

DDX27 (UniProt Q96GQ7) and DBT (UniProt P11182) are within 0.2 log units of each other in log2 fold change: 0.061 for the first, 0.052 for the second.

First: FAM241A (UniProt Q8N8J7)
Sequence of UniProt Q8N8J7 (Q8N8J7 whole entry, looked up, canonical isoform): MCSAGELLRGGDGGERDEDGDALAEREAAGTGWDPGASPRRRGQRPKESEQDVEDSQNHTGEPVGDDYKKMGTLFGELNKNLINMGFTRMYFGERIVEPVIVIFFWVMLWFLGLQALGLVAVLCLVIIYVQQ
Second: CYB561A3 isoform 2 (UniProt Q8NBI2)
Sequence of UniProt Q8NBI2 (Q8NBI2 whole entry, looked up): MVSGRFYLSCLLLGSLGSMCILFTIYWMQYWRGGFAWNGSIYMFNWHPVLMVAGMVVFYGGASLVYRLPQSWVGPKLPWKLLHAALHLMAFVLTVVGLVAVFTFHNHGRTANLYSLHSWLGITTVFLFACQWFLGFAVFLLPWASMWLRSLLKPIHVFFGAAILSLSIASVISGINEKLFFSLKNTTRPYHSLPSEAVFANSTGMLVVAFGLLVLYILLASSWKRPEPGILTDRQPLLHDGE
The log2 fold change of the first is lower: 0 for the first, 0.263 for the second.

FAM117A (UniProt Q9C073) and EHD2 (UniProt Q9NZN4) are within 0.2 log units of each other in log2 fold change: -0.019 for the first, -0.051 for the second.

Compared with DAXX (UniProt Q9UER7), DHRS13 (UniProt Q6UX07) is lower in log2 fold change: 0.247 for the first, 0.026 for the second.

CTNNB1 (UniProt P35222) and DOCK8 (UniProt Q8NF50) are within 0.2 log units of each other in log2 fold change: -0.2 for the first, -0.337 for the second.

EIF2AK1 (UniProt Q9BQI3) and FAF2 (UniProt Q96CS3) are within 0.2 log units of each other in log2 fold change: -0.147 for the first, 0.017 for the second.

Going from EXOSC10 (UniProt Q01780) to DNAH5 (UniProt Q8TE73), the log2 fold change falls from 0.227 to -0.001.

FAM118B (UniProt Q9BPY3) and ELAC1 (UniProt Q9H777) are within 0.2 log units of each other in log2 fold change: 0.099 for the first, 0.049 for the second.

compound: CS(=O)(=O)c1ccc(-c2cnc(N)c(C(=O)Nc3ccccc3)n2)cc1; assay: as above
How it was run: as §1

DYNC1I2 isoform 2 (UniProt Q13409) and EZH2 isoform 2 (UniProt Q15910) are within 0.2 log units of each other in log2 fold change: 0.185 for the first, -0.012 for the second.

EHBP1L1 (UniProt Q8N3D4) and DDX5 (UniProt P17844) are within 0.2 log units of each other in log2 fold change: 0.034 for the first, 0.035 for the second.

FAM177A1 isoform 2 (UniProt Q8N128) and EXOC4 (UniProt Q96A65) are within 0.2 log units of each other in log2 fold change: 0.018 for the first, 0.003 for the second.

E2F4 (UniProt Q16254) and DNAH10 (UniProt Q8IVF4) are within 0.2 log units of each other in log2 fold change: 0.04 for the first, 0.124 for the second.

Going from DSN1 (UniProt Q9H410) to DNM2 isoform 4 (UniProt P50570), the log2 fold change falls from -0.015 to -0.302.

CWF19L2 (UniProt Q2TBE0) and DDOST (UniProt P39656) are within 0.2 log units of each other in log2 fold change: -0.024 for the first, 0.014 for the second.

CTSS (UniProt P25774) and DUS3L (UniProt Q96G46) are within 0.2 log units of each other in log2 fold change: -0.007 for the first, -0.015 for the second.

EFL1 (UniProt Q7Z2Z2) and EEF1A1 (UniProt P68104) are within 0.2 log units of each other in log2 fold change: 0.02 for the first, 0.081 for the second.

FAM207A (UniProt Q9NSI2) and DPP8 (UniProt Q6V1X1) are within 0.2 log units of each other in log2 fold change: 0.009 for the first, 0.04 for the second.

DDX27 (UniProt Q96GQ7) and DBT (UniProt P11182) are within 0.2 log units of each other in log2 fold change: -0.039 for the first, -0.024 for the second.

First: FAM241A (UniProt Q8N8J7)
Second: CYB561A3 isoform 2 (UniProt Q8NBI2)
The log2 fold change of the first is lower: -0.235 for the first, 0 for the second.

FAM193B (UniProt Q96PV7) and FAM117A (UniProt Q9C073) are within 0.2 log units of each other in log2 fold change: -0.065 for the first, -0.039 for the second.

EHD2 (UniProt Q9NZN4) and DAXX (UniProt Q9UER7) are within 0.2 log units of each other in log2 fold change: 0 for the first, 0.154 for the second.

DHRS13 (UniProt Q6UX07) and DOCK8 (UniProt Q8NF50) are within 0.2 log units of each other in log2 fold change: 0.107 for the first, 0.216 for the second.

First: EIF4G3 isoform 3 (UniProt O43432)
Second: DCP2 (UniProt Q8IU60)
The log2 fold change of the first is higher: 0.053 for the first, -0.211 for the second.

EIF2AK1 (UniProt Q9BQI3) and FAF2 (UniProt Q96CS3) are within 0.2 log units of each other in log2 fold change: 0.023 for the first, 0.049 for the second.

ELF1 (UniProt P32519) and DNAJC24 (UniProt Q6P3W2) are within 0.2 log units of each other in log2 fold change: 0.093 for the first, -0.054 for the second.

EXOSC10 (UniProt Q01780) and DNAH5 (UniProt Q8TE73) are within 0.2 log units of each other in log2 fold change: 0.126 for the first, 0.049 for the second.

FAM118B (UniProt Q9BPY3) and ELAC1 (UniProt Q9H777) are within 0.2 log units of each other in log2 fold change: 0.099 for the first, -0.045 for the second.

With EIF4E2 (UniProt O60573) the log2 fold change was 0.151.

With CTNNB1 (UniProt P35222) the log2 fold change was 0.666 (active).
